We go through 13 compounds from PubChem BioAssay (NCI).

About 83,000 compounds went through this panel and 20% of them were active in at least one assay; those are over-represented in the sample as a whole.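 For each line, cells grew in 96-well plates with the test compound present at a single concentration for 48 hours.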 A number with no mark means an inactive call. The source made the active and inactive calls. Rule for the calls: active = growth percent below 10; inactive = the rest.

Test systems include HT29 colon; SNB-75 CNS; SNB-19 CNS; U251 CNS; PC-3 prostate; SK-MEL-5 melanoma; UACC-62 melanoma; LOX IMVI melanoma; SK-MEL-28 melanoma; SK-MEL-2 melanoma.
Holding throughout (experiment): NCI-60 one-dose screen, 48 h (100 = growth as untreated, 0 = no growth, -100 = all killed)
What all share (conditions): 10 µM

Take `COc1ccc(-c2nc3ccccn3c2-c2nnc(-c3cc(OC)c(OC)c(OC)c3)o2)cc1`: the growth is 70.4% in the experiment with HT29 colon; 59.9% with SNB-75 CNS; 44.5% in the experiment with SNB-19 CNS; 45.8% in the experiment with U251 CNS; 98.2% with PC-3 prostate; 44.7% in the experiment on SK-MEL-5 melanoma. Besides, the growth was 68.5% in the experiment with UACC-62 melanoma, 78.1% in the experiment with LOX IMVI melanoma, 83.6% in the experiment with SK-MEL-28 melanoma and 92.1% in the experiment on SK-MEL-2 melanoma.

Regarding `COc1cc(-c2cc(/C=C3\C(=O)Nc4cc(Cl)ccc43)[nH]n2)cc(OC)c1OC`, the growth with HT29 colon was 28.3%; in the experiment on SNB-75 CNS, -5.23% (active); with SNB-19 CNS it was 46.7%; in the experiment on U251 CNS, 40.4%; with PC-3 prostate it was 4.7% (active); in the experiment on SK-MEL-5 melanoma it was -49.5% (active). For the same compound, the growth in the experiment with UACC-62 melanoma is -51.5% (active); in the experiment on LOX IMVI melanoma it was 6.79% (active); in the experiment on SK-MEL-28 melanoma it was 19.9%; in the experiment with SK-MEL-2 melanoma, 51.9%.

Turning to `CN(C)CC(O)c1ccc2cc(Br)c3ccccc3c2c1` (stereo not given), the growth is 22% in the experiment with HT29 colon; 41.8% with SNB-75 CNS; 64.7% in the experiment on SNB-19 CNS; 56.4% in the experiment with U251 CNS; 49% with PC-3 prostate; 62.3% with SK-MEL-5 melanoma. Further, the growth is -64.8% (active) with UACC-62 melanoma, 28.9% in the experiment with LOX IMVI melanoma, 32.7% in the experiment on SK-MEL-28 melanoma and 102% in the experiment on SK-MEL-2 melanoma.

For the compound `CCN(CC)CCOc1nc2cc(OC)c(OC)cc2c2c1-c1ccc(OC)cc1C2=O`, the growth with HT29 colon is 40.4%; with SNB-75 CNS it was 56.5%; with SNB-19 CNS, 73.4%; with U251 CNS, 60%; with PC-3 prostate it was 81.8%; in the experiment on SK-MEL-5 melanoma it was 91%. For the same compound, the growth was 78.9% in the experiment on UACC-62 melanoma, 30.4% with LOX IMVI melanoma, 112% in the experiment with SK-MEL-28 melanoma and 74.2% with SK-MEL-2 melanoma.

Regarding `CC(=O)C1CCC2C3CC(F)C4=CC(=O)CCC4(C)C3C(O)CC12C` (stereo not given), the growth was 101% in the experiment with HT29 colon; 103% in the experiment on SNB-75 CNS; 109% with SNB-19 CNS; 104% with U251 CNS; 90.6% in the experiment on PC-3 prostate; 102% in the experiment on SK-MEL-5 melanoma. The growth in the experiment on UACC-62 melanoma is 103%; with LOX IMVI melanoma it was 101%; with SK-MEL-28 melanoma, 112%; with SK-MEL-2 melanoma it was 137%.

Turning to `O=C1/C(=C\c2ccc(Cl)cc2)CN(C(=S)Nc2ccccc2)C/C1=C\c1ccc(Cl)cc1`, the growth with HT29 colon is -77% (active); in the experiment on SNB-75 CNS, -36.3% (active); in the experiment on SNB-19 CNS, -72.9% (active); in the experiment on U251 CNS it was -97.7% (active); with PC-3 prostate, -55.6% (active); in the experiment with SK-MEL-5 melanoma, -73% (active). The growth with UACC-62 melanoma is -70.4% (active); with LOX IMVI melanoma, -80.1% (active); in the experiment with SK-MEL-28 melanoma it was -60.3% (active); in the experiment on SK-MEL-2 melanoma, -28.4% (active).

As for `Cc1ccc(NC(=O)CSc2nc3ccccc3c(=O)n2CCc2ccccc2)c(C(=O)O)c1`, the growth in the experiment on HT29 colon was 111%; in the experiment on SNB-75 CNS, 84.3%; with SNB-19 CNS it was 105%; in the experiment with U251 CNS it was 101%; in the experiment on PC-3 prostate, 97.8%; in the experiment on SK-MEL-5 melanoma, 105%. Further, the growth is 99.9% with UACC-62 melanoma, 99.6% in the experiment on LOX IMVI melanoma, 108% in the experiment on SK-MEL-28 melanoma and 89.8% in the experiment with SK-MEL-2 melanoma.

In the case of `C[C@]12CC[C@@H]3c4ccc(O)cc4C[C@@H](O)[C@H]3[C@@H]1CC[C@@H]2O`, the growth is 102% in the experiment with HT29 colon; 87.8% in the experiment on SNB-75 CNS; 108% in the experiment on SNB-19 CNS; 96.1% in the experiment with U251 CNS; 90.2% in the experiment on PC-3 prostate; 96% in the experiment with SK-MEL-5 melanoma. The growth is 97.1% in the experiment with UACC-62 melanoma, 97.3% in the experiment on LOX IMVI melanoma, 117% in the experiment on SK-MEL-28 melanoma and 110% in the experiment with SK-MEL-2 melanoma.

For `CC1(C)Cc2c(sc3ncn4nc(-c5ccc(O)cc5)nc4c23)CO1`, the growth in the experiment on HT29 colon was 111%; with SNB-75 CNS, 35.5%; in the experiment with SNB-19 CNS, 79.9%; in the experiment on U251 CNS, 60.6%; in the experiment with PC-3 prostate, 44.4%; in the experiment with SK-MEL-5 melanoma, 56.7%. In addition, the growth in the experiment with UACC-62 melanoma is 82.5%; in the experiment with LOX IMVI melanoma, 75%; in the experiment on SK-MEL-28 melanoma, 73.5%; in the experiment with SK-MEL-2 melanoma, 84.7%.

In the case of `CC[C@H]1CCC/C=C/[C@@H]2C[C@H](O)C[C@H]2[C@H](O)/C=C/C(=O)O1`, the growth is -56.8% (active) in the experiment on HT29 colon; 27.5% in the experiment on SNB-75 CNS; 29.7% in the experiment on SNB-19 CNS; 15.7% in the experiment on U251 CNS; 13.6% with PC-3 prostate; -99.6% (active) in the experiment with SK-MEL-5 melanoma. The growth with UACC-62 melanoma was -0.469% (active); in the experiment on LOX IMVI melanoma, -93.5% (active); in the experiment on SK-MEL-28 melanoma, -0.327% (active); in the experiment with SK-MEL-2 melanoma, -48.1% (active).

Consider `COc1ccc(OC)c(/C=C/c2nnc(Nc3ccc(Cl)cc3)o2)c1`, for which the growth in the experiment on HT29 colon is 76.9%; in the experiment with SNB-75 CNS it was 15.8%; in the experiment with SNB-19 CNS it was 84.9%; in the experiment on U251 CNS, 41.8%; in the experiment with PC-3 prostate, 74.9%; in the experiment with SK-MEL-5 melanoma it was 69.8%. Also, the growth in the experiment with UACC-62 melanoma was 75.8%; with LOX IMVI melanoma, 67.7%; in the experiment on SK-MEL-28 melanoma it was 92.1%; in the experiment with SK-MEL-2 melanoma it was 101%.

As to `c1ccc(CP(Cc2ccccc2)c2ccccc2)cc1`, the growth with HT29 colon was 88.2%; in the experiment on SNB-75 CNS it was 101%; with SNB-19 CNS it was 105%; with U251 CNS it was 93.6%; in the experiment on PC-3 prostate, 86.2%; in the experiment on SK-MEL-5 melanoma it was 99%. The growth in the experiment with UACC-62 melanoma is 99.3%; with LOX IMVI melanoma, 86.8%; in the experiment with SK-MEL-28 melanoma, 110%; in the experiment on SK-MEL-2 melanoma, 97%.

Turning to `COc1cc(Cl)cc(-c2nn(-c3cccc(NC(=O)Nc4cc(C(F)(F)F)cc(C(F)(F)F)c4)c3)cc2-c2ccncc2)c1`, the growth with HT29 colon is 3.93% (active); with SNB-75 CNS it was 11.3%; in the experiment on SNB-19 CNS, 26.1%; with U251 CNS, -58% (active); with PC-3 prostate, -6.27% (active); in the experiment on SK-MEL-5 melanoma it was -79.4% (active). Besides, the growth in the experiment on UACC-62 melanoma was -21.2% (active); in the experiment with LOX IMVI melanoma it was -24% (active); in the experiment on SK-MEL-28 melanoma it was 6.55% (active); in the experiment on SK-MEL-2 melanoma, -38.1% (active).
